Myeloid diff 2 – induction of myeloid progenitor differentiation, primary screen, cell-based, flow cytometry, MLPCN library; AID 624256, 2012; calls only at 10 µM; ER-HoxA9 myeloid progenitors, lysozyme-GFP differentiation; 360,000 compounds, 1% hits;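 active = normalized GFP-positive differentiation at or above the plate's own cutoff, the solvent-only control mean plus 3 SD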;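 also: cells exposed to compound for four days before flow analysis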
TLR4-MyD88 BLA – inhibitors of TLR4-MyD88 association in cells, primary screen, cell-based, HeLa CL3-4, BLA complementation, FRET ratio; Toll-like receptor 4 (Homo sapiens) + Myeloid differentiation primary response protein …; HeLa CL3-4 TLR4/MyD88 BLA complementation; inhibition, % at 8.4 µM; 200,000 compounds, 0.18% hits; AID 861, 2007; in the data active = inhibition above about 25%
Target sequence (O00206 whole entry, looked up): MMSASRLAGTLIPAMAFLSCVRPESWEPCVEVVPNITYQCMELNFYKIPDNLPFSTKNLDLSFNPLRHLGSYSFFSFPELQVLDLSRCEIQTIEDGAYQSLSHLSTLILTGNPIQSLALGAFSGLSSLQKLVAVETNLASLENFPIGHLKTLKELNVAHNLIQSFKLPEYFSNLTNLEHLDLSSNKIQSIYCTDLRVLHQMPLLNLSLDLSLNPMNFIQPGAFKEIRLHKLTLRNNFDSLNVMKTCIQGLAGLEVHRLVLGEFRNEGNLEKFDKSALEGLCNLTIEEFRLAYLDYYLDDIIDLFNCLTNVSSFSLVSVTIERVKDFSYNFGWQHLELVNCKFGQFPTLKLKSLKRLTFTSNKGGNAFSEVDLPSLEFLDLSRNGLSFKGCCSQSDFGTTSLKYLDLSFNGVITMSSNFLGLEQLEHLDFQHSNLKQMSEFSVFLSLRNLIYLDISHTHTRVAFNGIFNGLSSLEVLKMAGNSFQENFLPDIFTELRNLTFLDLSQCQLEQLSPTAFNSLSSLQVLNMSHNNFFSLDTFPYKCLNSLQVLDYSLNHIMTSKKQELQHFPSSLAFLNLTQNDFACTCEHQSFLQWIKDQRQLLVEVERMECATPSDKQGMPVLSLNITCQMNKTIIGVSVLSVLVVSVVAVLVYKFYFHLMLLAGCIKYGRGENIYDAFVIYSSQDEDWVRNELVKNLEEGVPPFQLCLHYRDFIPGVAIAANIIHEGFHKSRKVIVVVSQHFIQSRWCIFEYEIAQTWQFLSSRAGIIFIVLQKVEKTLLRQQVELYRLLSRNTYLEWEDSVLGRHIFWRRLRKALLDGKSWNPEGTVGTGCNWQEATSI
Target sequence (Q99836 whole entry, looked up): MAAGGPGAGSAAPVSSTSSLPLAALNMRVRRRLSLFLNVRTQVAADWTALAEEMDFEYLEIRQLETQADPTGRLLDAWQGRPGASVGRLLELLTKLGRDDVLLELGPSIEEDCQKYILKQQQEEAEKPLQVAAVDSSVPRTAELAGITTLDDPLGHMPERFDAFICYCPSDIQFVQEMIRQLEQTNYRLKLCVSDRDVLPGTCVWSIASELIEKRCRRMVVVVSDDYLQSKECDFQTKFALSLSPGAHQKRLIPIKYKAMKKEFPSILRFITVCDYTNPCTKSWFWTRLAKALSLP
NOD2 RIPK2 PPI – NOD2-RIPK2 binding disruptors in cells, primary screen, fluorescence, CHO cells, BLA complementation; 360,000 compounds, 0.38% hits; Receptor-interacting serine/threonine-protein kinase 2 (Homo sapiens), O43353; AID 624267, 2012; CCF4 ratio; inhibition, % at 4.98 µM; in the data active = inhibition above about 21%
TLR9-MyD88 inh – inhibitors of TLR9-MyD88 association in cells, primary screen, cell-based, CHO, BLA complementation, fluorescence. AID 504734, 2011. Toll-like receptor 9 (Homo sapiens) + Myeloid differentiation primary response protein …. 340,000 compounds, 0.21% hits. CCF4 FRET ratio. inhibition, % at 4.98 µM;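 active = inhibition above the mean over all tested compounds plus 3 SD, cut at about 21% in these data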
Myeloid diff – inducers of myeloid progenitor differentiation, confirmation, cell-based, GFP/Mac1 flow cytometry, cherry pick 01 | 2,300 compounds, 2% hits | ER-HoxA9 myeloid progenitors, GFP/Mac1 double-positive flow | calls only | shares compounds with Myeloid diff 2 | AID 651706, 2012;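 active = share of green or green-and-red cells above 9 and 9% in run 1 or 4 and 3% in run 2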
GFP autofluor – counter-screen for myeloid differentiation promoters: compound fluorescence | shares compounds with Myeloid diff 2 | ER-HoxA9 myeloid progenitors, no estrogen, GFP autofluorescence flow cytometry; vehicle wells 0%, positive control 100% | fluorescence response, % (concentration not given with the values) | 2,300 compounds, 7.4% hits | AID 651707;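 active = over 5% cells positive for green fluorescent reporter, or over 2% positive for both it and APC stain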
Large screens that a line does not name were inactive (follow-up assays come after a bar, where shown). Shown are actives, neighbours in structure and some others; about 1.5% of the full set was active somewhere.

O=C(Nc1cc(Br)ccc1O)c1cc(-c2cccs2)on1	Myeloid diff 2 active (no result: TLR4-MyD88 BLA) | Myeloid diff inactive | GFP autofluor inactive
O=C(Nn1cnnc1)c1cc2c(s1)CCCC2	none
O=C(Nc1cccnc1)c1cccc(S(=O)(=O)N2CCc3ccccc32)c1	none
Cc1ccc(F)c(S(=O)(=O)NC(=O)C2(C)CCN2C(=O)Cc2ccccc2)c1 (stereo not given)	none (no result: TLR4-MyD88 BLA, TLR9-MyD88 inh)
COc1ccc(C(=O)C[n+]2ccc3c(c2)nnn3-c2ccccc2)cc1	Myeloid diff 2 active | Myeloid diff inactive | GFP autofluor inactive
CCOC(=O)c1[nH]c2ccccc2c1NC(=O)c1ccc(Br)o1	Myeloid diff 2 active | Myeloid diff inactive | GFP autofluor inactive
CC(=O)CC(=O)NC(=NC1CCCCC1)Nc1nc(C)cc(C)n1	Myeloid diff 2 active | Myeloid diff inactive | GFP autofluor inactive
Cc1ccc(-n2nc3ccc(N)cc3n2)cc1Cl	none (no result: TLR4-MyD88 BLA)
COc1cc(OC)c(OC)cc1/C=N/NC(=O)c1ccc(CSc2nc(C)cc(C)n2)cc1	Myeloid diff 2 active (no result: TLR4-MyD88 BLA) | Myeloid diff inactive | GFP autofluor inactive
O=C1C(CCc2ccccc2)ON=C(c2cnccn2)N1Cc1ccc(F)cc1 (stereo not given)	none (no result: TLR4-MyD88 BLA, TLR9-MyD88 inh)
Nc1c(C(=O)NCc2ccc(Cl)cc2)sc2nc3c(c(C(F)(F)F)c12)CCC3	none
CSc1cccc(NC(=O)c2ccc(Cl)nc2)c1	none | Myeloid diff inactive | GFP autofluor inactive
COc1ccc(-n2nc3ccc(N)cc3n2)cc1Cl	none (no result: TLR4-MyD88 BLA) | Myeloid diff inactive | GFP autofluor inactive
COC(=O)[C@@]12C[C@@H](CC(=O)N3CCCC3)C(=O)N(Cc3ccco3)C1=CCC(C)(C)C2	none (no result: TLR4-MyD88 BLA, TLR9-MyD88 inh)
CCN1C(=O)C(O)(C2COC(C)(C)CC2=O)c2ccccc21 (stereo not given)	none
CC1NS(=O)(=O)c2cc([N+](=O)[O-])ccc21 (stereo not given)	none (no result: TLR4-MyD88 BLA, TLR9-MyD88 inh)
Cc1ccc(C2(C)NC(=O)N(CC(=O)Nc3ccc(Cl)c(S(=O)(=O)N4CCCCC4)c3)C2=O)cc1 (stereo not given)	none (no result: TLR4-MyD88 BLA)
CC(C)Oc1ccc(S(=O)(=O)N2CCCCC2)cc1NC(=O)CN1C(=O)NC(C)(c2ccccc2)C1=O (stereo not given)	none (no result: TLR4-MyD88 BLA)
CN1C(=O)[C@@](O)(c2cn(C)c3ccccc23)c2cc(Br)ccc21	none (no result: TLR4-MyD88 BLA, TLR9-MyD88 inh)
Oc1ccc(Cl)c(CN2CCN(c3ncc(Cc4ccccc4)cn3)CC2)c1	none (no result: TLR4-MyD88 BLA, TLR9-MyD88 inh)
Cc1cccc(NC(=O)CSc2nc(=O)n(CCCN3CCOCC3)c3c2CCCC3)c1	Myeloid diff 2 active (no result: TLR4-MyD88 BLA) | Myeloid diff inactive | GFP autofluor inactive
CC(C)Cc1nnc(NC(=O)CCC(=O)N2CCN(c3ccccc3)CC2)s1	none (no result: TLR4-MyD88 BLA)
COC(=O)C1=CN(c2ccc(N3CCOCC3)cc2)C(N)=C(C#N)C1c1cccc(F)c1 (stereo not given)	none (no result: TLR4-MyD88 BLA, TLR9-MyD88 inh)
CCc1nc2c(OCC(=O)c3ccc(F)cc3)cccn2c1N(C)C(=O)c1cccs1	none (no result: TLR4-MyD88 BLA, TLR9-MyD88 inh)
Cc1cc(C)c2cc(C#N)c(NCCNC(=O)c3ccccn3)nc2c1	none (no result: TLR4-MyD88 BLA, TLR9-MyD88 inh)
CC(C)c1ccc(NC(=O)C2(C)Cc3c(-c4ccc(N(C)C)cc4)ccnc3O2)cc1 (stereo not given)	none (no result: TLR4-MyD88 BLA, TLR9-MyD88 inh)
C[n+]1ccccc1/C=C/c1ccc2ncccc2c1	Myeloid diff 2 active (no result: TLR4-MyD88 BLA) | Myeloid diff active | GFP autofluor inactive
COc1ccccc1NC(=S)NC1CCC(CC2CCC(NC(=S)Nc3ccccc3OC)CC2)CC1 (stereo not given)	Myeloid diff 2 active | Myeloid diff inactive | GFP autofluor inactive
O=C1[C@H]2[C@@H]3CCN1CCC[C@@H]2C=C[C@@H]3c1ccc(Br)cc1	none (no result: TLR4-MyD88 BLA, TLR9-MyD88 inh)
COc1ccc(-n2c(SC(C)C(=O)Nc3ncc(Cl)cc3Cl)nc3ccccc32)cc1 (stereo not given)	Myeloid diff 2 active | Myeloid diff inactive | GFP autofluor inactive
COCCCNC(=O)c1ccc(Cn2c(=O)c3ccccc3n(Cc3ccccc3C)c2=O)cc1	none
CC(C)(C)OC(=O)NCCc1nnc(SCc2ccccc2Cl)o1	none | Myeloid diff inactive | GFP autofluor inactive
COc1cc(CNCCc2c[nH]c3ccccc23)ccc1OCc1ccc(F)cc1	none | Myeloid diff inactive | GFP autofluor inactive
CC(Sc1nnc2ccccn12)C(=O)Nc1ncc(Cl)cc1Cl (stereo not given)	none
COc1ccccc1OCCCCCc1c(C)n[nH]c1C	none
Cc1cc(C(=O)CN2C(=O)C(=O)N(Cc3ccccc3)C2=O)c(C)n1Cc1ccccc1	none (no result: TLR4-MyD88 BLA)
O=c1[nH][nH]c2c1C(c1ccc(Cl)c(Cl)c1)OC(CCc1ccccc1)C2 (stereo not given)	none (no result: TLR4-MyD88 BLA, TLR9-MyD88 inh)
COc1ccc(C(=O)C[n+]2ccc3c(c2)nc(-c2cc(OC)c(OC)cc2OC)n3C)cc1	none
Clc1ccc(-n2cc(-c3ccc(Br)cc3)[n+]3c2CCCCC3)cc1	none (no result: TLR4-MyD88 BLA)
Cc1ccc2c(c1)CCCN2CC(=O)N(C)c1c(N)n(Cc2ccccc2)c(=O)[nH]c1=O	none (no result: TLR4-MyD88 BLA) | Myeloid diff inactive | GFP autofluor inactive
COc1ccc(NC(=O)C2(C)Cc3c(-c4ccc(N(C)C)cc4)ccnc3O2)cn1 (stereo not given)	none (no result: TLR4-MyD88 BLA, TLR9-MyD88 inh)
COc1ccc(CNc2cccnc2Cl)cc1	none (no result: TLR4-MyD88 BLA, TLR9-MyD88 inh)
CC(C)(C)NS(=O)(=O)c1ccc(CCC(=O)Nc2ccc3c(c2)OCO3)cc1	Myeloid diff 2 active | Myeloid diff inactive | GFP autofluor inactive
COc1ccc(CC(=O)NNC(=O)c2ccc(SCc3cc(F)ccc3F)c([N+](=O)[O-])c2)cc1	none | Myeloid diff inactive | GFP autofluor inactive
COc1ccc(/C=C/C(O)=C2/C(=O)N(C)C3(C)CC2c2ccccc2O3)cc1 (stereo not given)	Myeloid diff 2 active | Myeloid diff active | GFP autofluor inactive
CCc1ccc2nc3sc(C(=O)N4CCc5ccccc54)c(N)c3cc2c1	none (no result: Myeloid diff 2, NOD2 RIPK2 PPI, TLR9-MyD88 inh)
O=C(Oc1ccc(Cl)c(Cl)c1)C1=CC=CN2CCS(=O)(=O)N=C12	none (no result: TLR4-MyD88 BLA)
Cc1ccccc1S(=O)(=O)N(C)C[C@H]1OCc2cnnn2CCCC(=O)N([C@@H](C)CO)C[C@H]1C	none (no result: TLR4-MyD88 BLA)
CC(C)C(=O)Nc1cccc(NC(=O)CCN2C(=O)c3ccccc3S2(=O)=O)c1	none | Myeloid diff inactive | GFP autofluor inactive
O=C(COc1ccc2ccc(=O)oc2c1)NC1CCCC1	Myeloid diff 2 active (no result: TLR4-MyD88 BLA) | Myeloid diff inactive | GFP autofluor inactive
O=C(CN1C(=O)c2ccccc2S1(=O)=O)Nc1ccccc1	none
Cc1nn(C(=O)c2ccc([N+](=O)[O-])cc2)c(C)c1Br	Myeloid diff 2 active (no result: TLR4-MyD88 BLA) | Myeloid diff inactive | GFP autofluor inactive
O=C(CCc1nc2ccccc2[nH]c1=O)OCC(=O)N1CCc2ccccc21	none | Myeloid diff inactive | GFP autofluor inactive
CCOC(=O)c1cnc2c(C(=O)OC)cccc2c1NCc1ccco1	none

High-throughput results: PubChem BioAssay, several laboratories
